About 79,000 compounds went through this panel and 15% of them were active in at least one assay; those are over-represented in the sample as a whole. Activity calls are given as the source filed them. Cut-off read from the data, not from the text of the source: active = growth inhibition above about 70%; inactive = the rest.
Assay: NCI Yeast Anticancer Drug Screen. Data for the CLN2oe strain (AID 163);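 note: 0% = growth of vehicle-only control cultures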
Conditions: S. cerevisiae CLN2oe strain, stronger effect = higher value
Method: Growth inhibition of yeast strains with defined genetic alterations is measured as a screen for potential anti-cancer activity. Selected strains with alterations in DNA damage repair or cell cycle control were exposed to compounds and growth inhibition was measured relative to vehicle treated controls. The strain used in this assay is CLN2oe

Measured: growth inhibition

CCO/C(C)=C(/C#N)C(N)=S
inactive: at 1.2 µM -3% | at 3.7 µM -4% | at 11.0 µM -1% | at 33.0 µM -8% | at 100.0 µM -11%

COC(=O)C1=C(C(=O)OC)C(C(=O)OC)C(C(=O)OC)C(C(=O)OC)(C(=O)OC)C(C(=O)OC)=C1C(=O)OC (stereo not given)
inactive: at 1.2 µM -11% | at 3.7 µM -21% | at 11.0 µM -26% | at 33.0 µM -7% | at 100.0 µM -1%

Cc1cccc(/C=N/NC(=S)N2CCCC2)n1
inactive: at 1.2 µM -30% | at 3.7 µM -31% | at 11.0 µM 10%
active: at 33.0 µM 93% | at 100.0 µM 96%

CC(NCCN(C)C)C1CCC2C3CCc4cc(O)ccc4C3CCC12C (stereo not given)
active: at 100.0 µM 95%
inactive: at 1.2 µM 1% | at 3.7 µM 1% | at 11.0 µM 11% | at 33.0 µM 61%

O=C1OC(C2=CC(=O)c3ccccc3C2=O)C(Cl)=C1Cl (stereo not given)
inactive: at 1.2 µM -2% | at 3.7 µM -13% | at 11.0 µM -4% | at 33.0 µM 12% | at 100.0 µM 30%

Nc1nc2ccc(NCc3ccc(C(=O)NC(CCC(=O)O)C(=O)O)cc3)cc2c(=O)[nH]1 (stereo not given)
inactive: at 1.2 µM 10% | at 3.7 µM 7% | at 11.0 µM -5% | at 33.0 µM 2% | at 100.0 µM 6%

O=C1OC(OC/C(Br)=C(\Br)COC2OC(=O)C(Cl)=C2Cl)C(Cl)=C1Cl (stereo not given)
inactive: at 1.2 µM -2% | at 3.7 µM -1% | at 11.0 µM 2% | at 33.0 µM 9% | at 100.0 µM 14%

CC(C)(C)N=C(NO)c1ccccc1
inactive: at 1.2 µM -9% | at 3.7 µM -7% | at 11.0 µM -2% | at 33.0 µM -4% | at 100.0 µM 47%
